From the supplement of paper PMC6555819 come the findings set out here.

The subject of this assay is VDR:RXRa (NR concentration 270 nM, RXRa partner concentration 90 nM). Briefly: PBM binding z-score (relative to random genomic background probes); higher = stronger binding; sequences stand for … in GC…GCGATTGACAGCGTAGAATGAAGG
As for the experimental part: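 Protein-binding microarray (Agilent 4x180K custom design, double-stranded 60-nt probes: 5' GC cap, 34-nt variable region, 24-nt constant primer region; full probe sequence given). Purified or IVT nuclear receptor:RXRα heterodimers (3:1 NR:RXRα, mostly 270:90 nM) or homodimers were incubated for 1 h in PBS with 2% milk and no ligand, then detected with Alexa488 antibodies. Fluorescence from o1-orientation probes (~5 replicates averaged) was converted to z-scores against 500 random hg19 background probes. Variable regions are seed direct-repeat (DR0–DR5) sites, all their single-nucleotide variants and half-site ablations.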
ATACCAAGGTGATCGTGAGGTCGGTGATACTAAC displayed a PBM binding z-score of 0.863.
CTCGAAAGGTCGGTTGCGGTGAGTATACGGATAA: the PBM binding z-score was found to be 1.11.
Consider CCGACTGGGGCAGAAAGGTTGCCATACCATCCGG, for which the PBM binding z-score is -0.0793.
Take GTTGCTAGGTCAGGTTGGTCAGCTAACGGGTACG: the PBM binding z-score was determined as 0.892.
The sequence CCTAGTTGGTCAAGGTCACCCACGCTATAGGTAC yielded a PBM binding z-score of 4.
As to TCGATTAGTTGAAGGGCAACCGACGAGTCCGTTT, the PBM binding z-score turned out to be 0.389.
For the sequence GCTAGTCGGTCAGTAAAAGGTCACACACCGGTCG, the PBM binding z-score stood at 4.18.
CAAATTAGGTCAAGGTCAAAGTCGGTTTGTGCCA had a PBM binding z-score of 5.33.
Turning to TCTTGTAGATCGGCAGGTTAAGAAAGCTGGCCAA, the PBM binding z-score was 0.405.
For the sequence ACTATTAGTTGAGACGTGGGCAACCGATAGGTTG, the PBM binding z-score is -0.5.
With CGAACTATGTCAGAACAGGACAGTGAAGGATGAT, the PBM binding z-score is -0.317.
Take GCTTGTAGATCATGGTTAAGAAAGACTAAGCTAA: the PBM binding z-score was -0.404.
Take GGAACGAGGGGAAAGTTGATAGCATCTGTCGACG: the PBM binding z-score was -0.259.
As for GGAACGACGGCAAGTTGATAGCAGAGTTTGATGG, the PBM binding z-score is -0.532.
As to GGAACGAGGGCCTTCGAGTTGATAGCATGGCGAT, the PBM binding z-score was -0.0234.
With TCATATAGGTAAATGCTAGGTGAAAGTGCGATCT, the PBM binding z-score was 0.984.
For the sequence CAAACTAGGTCACCGGAAGGTCAACGTCCGCATG, the PBM binding z-score is 5.72.
Sequence TTACCAAGGCGAGCTGAGGTCGTTGATCCAACTC showed a PBM binding z-score of 1.63.
TCTTCTAGATCAATAGAGGTTAAGAAAGTGCGCT registered a PBM binding z-score of 1.94.
As for TTACCAAGGTGAGCTGAGGTCGTTGAACCAACTC, the PBM binding z-score came out at 4.25.
On to ATCTCTAGGTAAAGATAGTTCAGTGAGTGCAAAT, for which the PBM binding z-score amounted to 5.05.
Turning to ACAGACAGGTGATGAAGGGAACTCAGGCTATCAT, the PBM binding z-score was -0.182.
In the case of CCGACTCGGGCAAAGGTTACCATACTCAGTACGA it was 1.33; in that of CGAACTAGGTGAGAACAGGACAGTGAAGGATGAT, -0.123.
Regarding GCATATAGGTAATGCAAGGTGAAAGTCCGATTGT, the PBM binding z-score stood at 0.358.
The same measure for GATACAAGGTCAAGGCCAGAGTACGCGTATTGAT: 4.39; for CGTCCAAGGTCAGCCGGTCAGTGAAAGCGACGTG: 3.32.
Sequence AGAATGAGGTTATTAAGATCAGGGGATTGCGGTC had a PBM binding z-score of 2.36.
In the case of ATCTCTAGGTACAGTTCAGTGAAAGATCGATAGA it was 1.12.
Take CTCGCAAGGTCGTGCTCAGGTGAGTATACCAAAC: the PBM binding z-score worked out at 2.24.
Sequence CATCCAAGGTCAGAGAGGTCAGTGAATGCCGAGT displayed a PBM binding z-score of 7.55.
TCATATAGTTAAAAGGTGAAAGTCGGTGTGGTAA displayed a PBM binding z-score of 1.52.
For the sequence CAAACTAGGTCACCGGAAGGTCAATGTCCGCATG, the PBM binding z-score was 5.36.
In the case of CCTACTGGGCCACGAAAAGTCATTGATTCAGTGA it was -0.413; in that of TCATATAGGTAAAGGGTGAAAGTCGGTGTGGTAA, 1.17.
In the case of GCGACTGGGGCAAAGCCGGTTACCATAAGGTTGG it was -0.76.
For the sequence CAAACTAGGCCACCGGAAGGTCAAAGTCCGCATG, the PBM binding z-score turned out to be 3.2.
In the case of CAAACTAGGTCAAGATGTCAAAGTCCGCTTCCCG, the PBM binding z-score was 2.2.
For the sequence CGTCCACGGTCATAGGAGGTCAGTGAAGACAGAT, the PBM binding z-score was determined as 3.27.
In the case of CCGACTGGGGCATAAGGATACCATAAGCCAGCCC it was -0.657.
